Laboratory results from ChEMBL document CHEMBL3988442, “University of Dundee, Small-Polar-MMV Screening Library” (2021).
For some of these results: Results with a measured potency or affinity are listed apart.

Key:
Set-up in all cases: scale not given: direction of the effect not stated beside the values
[1] = target: Protein translocase subunit SecA (Escherichia coli (strain K12)) (UniProt P10408); experiment: Assay to Identify E. coli SecA ATPase Inhibitors; assay type: functional; conditions: 30 µM
[2] = target: T1, Ubiquitin-activating enzyme e1, putative (Leishmania donovani (strain BPK282A1)) (UniProt E9BSI1); experiment: Leishmania donovani Ubiquitin Activating Enzyme (LdE1); assay type: functional; conditions: 30 µM
T1 sequence (whole entry): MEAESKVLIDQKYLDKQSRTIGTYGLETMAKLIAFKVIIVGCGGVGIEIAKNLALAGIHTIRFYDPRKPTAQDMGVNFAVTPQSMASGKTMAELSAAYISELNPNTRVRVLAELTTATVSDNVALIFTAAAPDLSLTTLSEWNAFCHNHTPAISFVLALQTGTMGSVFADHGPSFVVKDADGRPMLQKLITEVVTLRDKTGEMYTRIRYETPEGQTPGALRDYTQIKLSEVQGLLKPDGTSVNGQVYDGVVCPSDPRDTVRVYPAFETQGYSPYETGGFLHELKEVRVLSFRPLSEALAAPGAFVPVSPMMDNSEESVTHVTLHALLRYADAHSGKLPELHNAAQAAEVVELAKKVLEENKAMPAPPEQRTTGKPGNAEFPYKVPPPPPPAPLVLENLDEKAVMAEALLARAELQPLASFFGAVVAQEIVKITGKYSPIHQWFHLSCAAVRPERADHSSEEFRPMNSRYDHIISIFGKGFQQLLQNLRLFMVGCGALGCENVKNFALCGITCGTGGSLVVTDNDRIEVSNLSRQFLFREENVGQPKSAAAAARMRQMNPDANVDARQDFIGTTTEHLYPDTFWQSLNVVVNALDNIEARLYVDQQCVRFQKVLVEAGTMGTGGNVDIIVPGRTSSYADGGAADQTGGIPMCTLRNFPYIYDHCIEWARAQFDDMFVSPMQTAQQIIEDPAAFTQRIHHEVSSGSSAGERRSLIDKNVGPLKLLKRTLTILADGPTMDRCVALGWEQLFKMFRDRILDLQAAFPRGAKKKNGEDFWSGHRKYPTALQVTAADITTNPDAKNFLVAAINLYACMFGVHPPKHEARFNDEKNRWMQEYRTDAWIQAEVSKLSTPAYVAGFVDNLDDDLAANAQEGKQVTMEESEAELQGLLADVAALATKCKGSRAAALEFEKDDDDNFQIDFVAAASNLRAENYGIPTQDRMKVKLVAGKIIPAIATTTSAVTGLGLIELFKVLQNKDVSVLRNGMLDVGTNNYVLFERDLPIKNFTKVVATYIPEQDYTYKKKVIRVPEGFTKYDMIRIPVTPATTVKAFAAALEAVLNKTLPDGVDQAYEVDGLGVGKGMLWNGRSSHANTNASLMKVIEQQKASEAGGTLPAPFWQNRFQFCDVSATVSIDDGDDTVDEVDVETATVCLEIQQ

[3] = target: AMP-activated protein kinase, AMPK (Homo sapiens) (UniProt P54646+O43741+P54619+Q9UGJ0+Q9Y478+Q13131+Q9UGI9); experiment: AMP-dependent Kinase enzyme assay. An in vitro enzyme assay that detects ADP turnover that is directly proportional to AMPK activity. This uses naive AMPK that is activated during the assay with MK-8722; assay type: functional; conditions: 30 µM
[4] = target: Sialic acid-binding Ig-like lectin 9 (Homo sapiens) (UniProt Q9Y336); experiment: Hs-Siglec9 ALPHAscreen SOP 20170721; conditions: 10 µM
[5] = system: Trypanosoma cruzi; experiment: Trypanosoma cruzi phosphomannomutase and mannose-1-phosphate guanylyltransferase assay; assay type: functional; conditions: 10 µM
[6] = target: T2, Arginase-2, mitochondrial (Homo sapiens) (UniProt P78540); experiment: in vitro enzyme assay to detect the production of urea directly proportional to the activity of Arginase II; assay type: functional; conditions: 33.3 µM; further: in the data most compounds retested in dose-response had high values
T2 sequence (whole entry): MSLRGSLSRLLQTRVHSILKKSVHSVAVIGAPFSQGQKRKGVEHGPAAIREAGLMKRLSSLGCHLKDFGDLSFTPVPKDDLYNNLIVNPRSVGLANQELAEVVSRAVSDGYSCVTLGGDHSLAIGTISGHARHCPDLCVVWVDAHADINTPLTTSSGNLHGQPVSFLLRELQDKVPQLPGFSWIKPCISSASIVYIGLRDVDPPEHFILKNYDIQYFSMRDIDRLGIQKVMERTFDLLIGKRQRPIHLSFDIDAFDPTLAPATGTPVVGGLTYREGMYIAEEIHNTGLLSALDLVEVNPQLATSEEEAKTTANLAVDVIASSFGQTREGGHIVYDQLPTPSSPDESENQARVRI

[7] = target: T3, Proteasome subunit beta (Trypanosoma cruzi) (UniProt O96673); experiment: Trypanosoma cruzi proteasome chymotrypsin-like activity (TcProtChymo) assay.; further: in the data most compounds retested in dose-response had high values; assay type: functional; conditions: 9.37 µM
T3 sequence (whole entry): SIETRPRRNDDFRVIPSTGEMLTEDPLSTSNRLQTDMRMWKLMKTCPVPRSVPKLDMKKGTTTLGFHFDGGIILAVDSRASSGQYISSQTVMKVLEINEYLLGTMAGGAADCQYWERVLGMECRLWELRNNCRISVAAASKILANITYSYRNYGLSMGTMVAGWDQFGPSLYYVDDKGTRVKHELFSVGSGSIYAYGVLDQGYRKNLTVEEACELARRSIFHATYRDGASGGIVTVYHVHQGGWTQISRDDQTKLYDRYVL

[8] = organism: Homo sapiens; experiment: To identify inhibition of the IFN signalling (Jak-Stat) pathway via expression of an eGFP reporter gene under the control of an IFN-stimulated response element (ISRE) containing MxA promoter.; assay type: functional; conditions: 30 µM
[9] = target: T4, Tyrosyl-tRNA synthetase, putative (Trypanosoma cruzi (strain CL Brener)) (UniProt Q4DSP6); experiment: Trypanosoma cruzi tyrosyl tRNA synthetase (TcYRS) _High Tyrosine SOP; assay type: functional; conditions: 30 µM; further: in the data most compounds retested in dose-response had high values
T4 sequence (whole entry): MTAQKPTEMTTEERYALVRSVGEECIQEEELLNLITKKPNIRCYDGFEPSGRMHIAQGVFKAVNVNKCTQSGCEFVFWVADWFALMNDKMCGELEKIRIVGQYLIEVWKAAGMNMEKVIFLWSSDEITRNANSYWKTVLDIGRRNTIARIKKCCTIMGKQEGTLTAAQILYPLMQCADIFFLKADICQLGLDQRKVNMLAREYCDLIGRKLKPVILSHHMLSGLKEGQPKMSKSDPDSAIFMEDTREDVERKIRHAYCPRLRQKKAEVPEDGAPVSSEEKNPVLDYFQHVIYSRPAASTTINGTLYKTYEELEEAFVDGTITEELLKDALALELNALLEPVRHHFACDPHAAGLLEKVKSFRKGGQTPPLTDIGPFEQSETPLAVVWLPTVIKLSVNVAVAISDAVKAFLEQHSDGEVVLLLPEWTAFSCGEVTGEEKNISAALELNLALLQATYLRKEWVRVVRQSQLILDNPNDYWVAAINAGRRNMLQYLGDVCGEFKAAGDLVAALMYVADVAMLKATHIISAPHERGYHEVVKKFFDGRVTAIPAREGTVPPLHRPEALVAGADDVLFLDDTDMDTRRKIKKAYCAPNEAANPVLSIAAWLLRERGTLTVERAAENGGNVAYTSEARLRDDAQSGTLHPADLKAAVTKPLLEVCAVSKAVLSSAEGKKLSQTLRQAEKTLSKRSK

[10] = target: T4, Tyrosyl-tRNA synthetase, putative (Trypanosoma cruzi (strain CL Brener)); experiment: Trypanosoma cruzi tyrosyl tRNA synthetase (TcYRS) SOP; assay type: functional; conditions: 30 µM
[11] = target: Chromo domain-containing protein 1 (Saccharomyces cerevisiae (strain ATCC 204508 / S288c) (Baker's yeast)) (UniProt P32657); experiment: ScCHD-1 Enzyme Inhibition Assay; assay type: functional; conditions: 30 µM; further: in the data most compounds retested in dose-response had high values
Sequence of Chromo domain-containing protein 1 (Saccharomyces cerevisiae (strain ATCC 204508 / S288c) (Baker's yeast)) (P32657 whole entry, the tested form may be a part): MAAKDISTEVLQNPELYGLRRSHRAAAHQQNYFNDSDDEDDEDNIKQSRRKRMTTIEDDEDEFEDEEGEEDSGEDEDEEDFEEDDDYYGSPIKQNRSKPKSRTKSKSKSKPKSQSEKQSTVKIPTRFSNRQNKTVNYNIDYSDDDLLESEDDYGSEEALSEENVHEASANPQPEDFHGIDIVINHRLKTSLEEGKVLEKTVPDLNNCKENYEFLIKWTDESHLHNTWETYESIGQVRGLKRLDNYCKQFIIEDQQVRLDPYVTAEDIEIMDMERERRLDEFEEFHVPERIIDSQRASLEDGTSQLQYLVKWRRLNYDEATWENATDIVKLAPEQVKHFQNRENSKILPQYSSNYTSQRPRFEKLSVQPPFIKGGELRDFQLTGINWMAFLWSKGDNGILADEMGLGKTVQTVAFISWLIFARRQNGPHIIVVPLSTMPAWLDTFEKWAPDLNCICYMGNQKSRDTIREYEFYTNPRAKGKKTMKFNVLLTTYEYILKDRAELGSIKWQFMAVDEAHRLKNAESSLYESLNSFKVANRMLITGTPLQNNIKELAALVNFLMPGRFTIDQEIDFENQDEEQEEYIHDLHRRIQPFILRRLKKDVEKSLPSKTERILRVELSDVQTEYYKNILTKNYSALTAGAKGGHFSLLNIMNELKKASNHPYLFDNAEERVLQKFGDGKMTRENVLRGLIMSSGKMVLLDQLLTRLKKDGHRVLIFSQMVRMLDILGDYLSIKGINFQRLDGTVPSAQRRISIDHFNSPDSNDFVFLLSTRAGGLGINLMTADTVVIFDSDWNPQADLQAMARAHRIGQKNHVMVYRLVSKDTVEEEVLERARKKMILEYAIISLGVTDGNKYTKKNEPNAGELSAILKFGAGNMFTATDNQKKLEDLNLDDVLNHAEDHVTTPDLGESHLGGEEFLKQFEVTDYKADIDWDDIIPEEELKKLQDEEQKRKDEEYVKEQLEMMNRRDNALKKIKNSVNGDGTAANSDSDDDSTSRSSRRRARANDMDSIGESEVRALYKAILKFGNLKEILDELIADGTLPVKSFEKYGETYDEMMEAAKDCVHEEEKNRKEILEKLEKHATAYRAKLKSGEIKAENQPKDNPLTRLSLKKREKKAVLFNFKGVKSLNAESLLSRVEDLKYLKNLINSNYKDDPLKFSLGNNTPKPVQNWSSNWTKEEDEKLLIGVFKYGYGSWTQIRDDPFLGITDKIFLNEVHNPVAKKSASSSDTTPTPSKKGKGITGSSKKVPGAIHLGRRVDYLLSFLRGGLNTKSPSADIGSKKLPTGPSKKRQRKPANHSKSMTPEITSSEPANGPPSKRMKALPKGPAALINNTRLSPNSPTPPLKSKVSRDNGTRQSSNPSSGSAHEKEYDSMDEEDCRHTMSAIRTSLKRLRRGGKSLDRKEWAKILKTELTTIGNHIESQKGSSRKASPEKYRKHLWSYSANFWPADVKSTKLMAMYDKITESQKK

Sequence of Protein translocase subunit SecA (Escherichia coli (strain K12)) (P10408 whole entry): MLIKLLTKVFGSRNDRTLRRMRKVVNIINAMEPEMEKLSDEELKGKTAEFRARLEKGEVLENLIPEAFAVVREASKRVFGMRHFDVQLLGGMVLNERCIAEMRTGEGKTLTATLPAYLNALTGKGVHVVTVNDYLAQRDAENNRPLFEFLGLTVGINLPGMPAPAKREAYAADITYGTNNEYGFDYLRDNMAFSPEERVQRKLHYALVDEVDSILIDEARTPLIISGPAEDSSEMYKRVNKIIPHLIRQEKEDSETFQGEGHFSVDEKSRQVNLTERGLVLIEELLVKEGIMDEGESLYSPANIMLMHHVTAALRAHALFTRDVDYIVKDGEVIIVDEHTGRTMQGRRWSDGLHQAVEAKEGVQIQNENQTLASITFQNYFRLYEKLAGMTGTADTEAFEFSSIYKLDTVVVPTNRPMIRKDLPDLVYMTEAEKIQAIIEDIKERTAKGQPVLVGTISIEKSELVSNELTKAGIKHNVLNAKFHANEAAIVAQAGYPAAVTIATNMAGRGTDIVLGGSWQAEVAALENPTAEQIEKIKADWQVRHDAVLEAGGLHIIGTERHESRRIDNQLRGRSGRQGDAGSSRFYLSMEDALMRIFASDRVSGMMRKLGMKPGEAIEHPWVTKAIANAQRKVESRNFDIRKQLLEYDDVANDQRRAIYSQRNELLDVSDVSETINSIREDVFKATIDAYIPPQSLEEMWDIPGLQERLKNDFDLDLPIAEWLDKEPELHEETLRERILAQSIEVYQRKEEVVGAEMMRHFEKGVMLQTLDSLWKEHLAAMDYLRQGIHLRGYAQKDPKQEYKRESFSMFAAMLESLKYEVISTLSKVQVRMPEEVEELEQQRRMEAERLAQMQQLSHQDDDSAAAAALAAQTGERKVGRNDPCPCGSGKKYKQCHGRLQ
Sequence of Sialic acid-binding Ig-like lectin 9 (Homo sapiens) (Q9Y336 whole entry): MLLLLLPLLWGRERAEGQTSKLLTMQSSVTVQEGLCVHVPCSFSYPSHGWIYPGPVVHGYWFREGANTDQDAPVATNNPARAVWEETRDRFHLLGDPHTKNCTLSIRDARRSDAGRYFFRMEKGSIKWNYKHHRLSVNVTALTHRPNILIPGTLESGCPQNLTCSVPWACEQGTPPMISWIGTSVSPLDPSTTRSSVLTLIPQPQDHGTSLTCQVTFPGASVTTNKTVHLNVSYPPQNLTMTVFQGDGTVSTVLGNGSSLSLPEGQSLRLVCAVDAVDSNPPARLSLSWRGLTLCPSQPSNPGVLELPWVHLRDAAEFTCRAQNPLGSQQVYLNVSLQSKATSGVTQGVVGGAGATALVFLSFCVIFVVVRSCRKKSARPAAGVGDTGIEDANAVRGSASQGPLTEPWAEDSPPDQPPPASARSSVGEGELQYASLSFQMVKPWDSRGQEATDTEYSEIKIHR

Row | SMILES | Percent Effect [1] [%] | Percent Effect [2] [%] | Percent Effect [3] [%] | Percent Effect [4] [%] | Percent Effect [5] [%] | Percent Effect [6] [%] | Percent Effect [7] [%] | Percent Effect [8] [%] | Percent Effect [9] [%] | Percent Effect [10] [%] | Percent Effect [11] [%]
1 | CCc1nc(N)sc1C(=O)N1CCCC(CCc2ccccc2C)C1 (stereo not drawn) | -4.6 | 5.41 | -6.81 | 34.1 | 4.59 | -0.744 | 10.6 | 34.9 | 9.68 | 18.5 | -1.19
2 | CC(C)c1nc2n(n1)CC(NCc1ncc(-c3ccccc3)o1)CC2 (stereo not drawn) | -0.807 | 2.6 | -3.44 | 5.78 | 4.8 | 4.84 | 4.12 | 8.03 | 2.86 | 2.35 | -14.2
3 | O=C(C[C@@H]1COC[C@H]2CN(Cc3ccc(F)cc3)C[C@@H]12)N1CCOCC1 | -9.06 | 17.3 | -1.45 | -0.881 | -3.73 | -10.4 | 7.58 | 7.29 | -2.12 | -5.13 | -10.9
4 | CN(Cc1nccn1CC(F)(F)F)C(=O)c1cccc(C#N)c1 | -3.37 | -2.63 | 6.05 | 3.82 | -3.21 | -4.73 | 3.74 | -14.9 | 3.19 | 5.2 | 13.6
5 | CCN(CC)C(=O)c1nnn(Cc2ccccc2)c1OC | -6.72 | -1.33 | 3.11 | 2.1 | -4.52 | -4.05 | 8.32 | -11.4 | 6.35 | 5.13 | -1.8
6 | Cc1cnn(CC2CCCCN2Cc2nnc(C3CC3)n2C)c1 (stereo not drawn) | -1.18 | -1.27 | 5 | -0.259 | 5.85 | 0.215 | 8.75 | -10.1 | 3.12 | 5.06 | -2.78
7 | O=C([C@H]1C[C@H]2OCC[C@H]2N(CCc2ccccc2)C1)N1CCCCO1 | -4.49 | 5.41 | 7.77 | -1.67 | -0.0978 | 3.5 | 11.4 | -14.2 | 5.41 | 15.4 | 6.02
8 | COc1ccc(CN2C[C@H]3CN(c4ccsc4)C(=O)[C@H]3C2)cc1 | -1.53 | 0 | 6.82 | -0.914 | -3.23 | 0.955 | 19 | 14.6 | 2.16 | 10.3 | -1.59
